An excerpt weighted towards active compounds, which were near 21% of everything screened.
ClpP mod – qHTS Assay for Activators of ClpP; ATP-dependent Clp protease proteolytic subunit (Bacillus subtilis (strain 168)), P80244; purified B. subtilis ClpP, FRET peptide cleavage, 20 min; Potency, µM (highest dose often 57.5 µM), for the others: at the highest dose activity change, negative = active; 340,000 tested, 1.9% active; AID 651965, 2013; active = well fitted falling curve with a large enough effect; inconclusive = small, poorly fitted or top-dose-only effect; inactive = no such curve, though single readings can be large or run the other way; also: potency is read from the fitted curve at half-maximal effect; the source files actives as falling curves though it sought activators and does not explain the sign; nearly all actives have a fitted effect of over 65% in size
Target sequence (P80244 whole entry, looked up): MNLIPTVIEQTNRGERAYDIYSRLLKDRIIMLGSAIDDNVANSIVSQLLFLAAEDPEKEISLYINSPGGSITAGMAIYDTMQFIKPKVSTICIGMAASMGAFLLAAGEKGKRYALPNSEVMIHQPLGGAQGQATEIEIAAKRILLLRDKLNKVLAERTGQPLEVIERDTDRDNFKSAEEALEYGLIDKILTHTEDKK
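ClpP 10 microg/mL final, pH 8 Tris/KCl buffer with BSA, glycerol, Tween-20; compound pinned in; FRET-FV substrate; RT 20 min; Ex320/Em430; ΔFRET vs ADEP 5.8 microM, DMSO, no enzyme.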
D3 antag – blocks the human D3 dopamine receptor. P35462. D3R cells, DiscoveRx beta-arrestin luminescence, antagonist mode; hits give low values. max response, negative = inhibition, %. 360,000 tested, 2.5% active; in the data active = max response below about -50%; inconclusive = no clear call, values can overlap the other calls; also: % is scaled to controls: 0 for no effect and ±100 for the full control effect
Target sequence (P35462 whole entry, looked up): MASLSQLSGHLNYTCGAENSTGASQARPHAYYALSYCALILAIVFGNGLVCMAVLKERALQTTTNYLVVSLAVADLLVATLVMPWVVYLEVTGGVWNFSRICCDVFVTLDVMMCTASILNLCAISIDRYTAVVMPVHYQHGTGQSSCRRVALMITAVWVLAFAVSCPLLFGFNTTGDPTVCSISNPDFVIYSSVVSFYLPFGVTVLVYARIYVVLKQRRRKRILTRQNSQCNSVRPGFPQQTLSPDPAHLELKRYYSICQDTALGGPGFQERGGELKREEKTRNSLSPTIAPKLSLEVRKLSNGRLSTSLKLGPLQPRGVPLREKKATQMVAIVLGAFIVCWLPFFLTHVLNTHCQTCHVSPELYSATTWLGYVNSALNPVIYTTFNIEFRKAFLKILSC
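Cells plated overnight at 1500 cells/well, then exposed to library compounds with dopamine controls for 90 minutes at 37 degrees C. DiscoveRx reagent added for 30–60 minutes at room temperature; luminescence read, quantitative HTS format.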
TDP1 cell CPT – growth inhibition of DT40 Tdp1-/-;hTDP1 cells with camptothecin (screen for TDP1 inhibitors) | Potency, µM (titrated, usually from 46.2 µM), for the others: at the top dose activity change, negative = growth inhibition, hits mostly inhibitors | chicken DT40 Tdp1-/-;hTDP1 cells + 20 nM CPT, ATP luminescence, 48 h | AID 686979 | 420,000 tested, 12% active; also: potency is read from the fitted curve at half-maximal effect; % is scaled to controls: 0 for no effect and ±100 for the full control effect; nearly all actives have a fitted effect of over 55% in size
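Cell growth measured by CellTiter-Glo luminescence after a minimum 48 h, 37 C compound exposure with 20 nM CPT in Tdp1-knockout DT40 cells stably expressing hTDP1, seeded 400/well; qHTS titration format.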
IL1B secr inh – blocks inflammasome-driven IL-1 beta release | THP-1 LPS/ATP IL-1B secretion, AlphaLISA, 16 h; hits give low values | activity change, % at 57.5 µM | 360,000 tested, 4.7% active | AID 743279; in the data active = activity change below about -50%; inconclusive = mostly about -30% to -49%; also: % is scaled to controls: 0 for no effect and ±100 for the full control effect
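Secreted IL-1B measured by AlphaLISA bead assay after 16 h compound exposure of THP-1 cells; compounds (final up to 57.5 uM) added 1 h before LPS (250 ng/mL) and ATP (1.25 mM) stimulation; lower signal means less secretion.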
TDP1 cell noCPT – qHTS for Inhibitors of human tyrosyl-DNA phosphodiesterase 1 (TDP1): qHTS in cells in absence of CPT. DT40 Tdp1-/- hTDP1 cells, no CPT, ATP luminescence, 48 h. Potency, µM (titrated, usually from 46.2 µM), for the others: at the top dose activity change, negative = growth inhibition, most hits filed as inhibitors. 420,000 tested, 15% active. AID 686978, 2013; also: potency is read from the fitted curve at half-maximal effect; % is scaled to controls: 0 for no effect and ±100 for the full control effect; nearly all actives have a fitted effect of over 55% in size
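Readout: luminescence from CellTiter-Glo after 30 min in the dark at RT. Cells: DT40 Tdp1-/- with stable hTDP1, 400/well. Exposure: compounds alone, ≥48 hr, 37 °C.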
DRD3 agonist – D3 dopamine receptor (human) agonism. P35462. D3R DiscoveRx beta-arrestin cells, luminescence, 90 min. max activation, %. 410,000 tested, 0.58% active. AID 652048; in the data active = max activation above about 30%; also: 0% is about no effect
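Agonist-mode cell screen: cells plated at 1500/well and incubated overnight at 37 °C, then exposed to library compounds for 90 min at 37 °C. Detection reagent was added for 30–60 min at room temperature, and luminescence was read.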
* = called active by the depositor; ? = inconclusive; . = not tested or not shown. Unless noted, calls follow the shape of the dose curve; as a rule, active = well fitted inhibition curve with a large enough effect; inconclusive = small, poorly fitted or top-dose-only effect; inactive = flat fitted curve, though single readings scatter.

SMILES	ClpP mod	D3 antag	TDP1 cell CPT	IL1B secr inh	TDP1 cell noCPT	DRD3 agonist
Nn1c(-c2cccc(O)c2)nnc1-c1cccc(O)c1	-2%	0	8%	-10	4%	6
O=C(Nc1ccc(F)c(Cl)c1)N1CCC2(CC1)Oc1ccccc1C(=O)N2Cc1ccccc1F	2%	.	?	.	12µM*	-8
S=C(NCCCN1CCOCC1)N1CCN(c2ccccc2)CC1	1%	0	2%	3	-5%	-3
Cc1ccc(Nc2nc(-c3ccc(S(=O)(=O)N4CCCC4)cc3)cs2)cc1C	?	3	?	?	21µM*	18
Cc1nc(N2CCOCC2)sc1C=O	-3%	13	2%	26	7%	0
COc1ccc(-c2noc(-c3csc([C@@H]4C[C@H](O)[C@@H](CO)O4)n3)n2)cc1OC	-3%	-21	?	-17	?	-2
CCOc1ccc(/C=C/C(=O)Nc2sc3c(c2C(=O)OC)CCC3)cc1	-3%	.	-6%	.	-8%	-11
CC(C)NC(=O)c1ccc(COc2cc(Cl)ccc2Cl)o1	.	-17	-30%	-62*	21µM*	1
CNC(=O)CN1C(=O)CSc2ncccc21	0%	22	-2%	4	-19%	1
CCn1c(SCC(=O)Nc2ccccc2F)nnc1-c1ccoc1C	.	-55*	13%	-6	4%	-25
CN(C)[C@@H](CO)c1nnc([C@H](CC(=O)O)NC(=O)C2CCNCC2)o1	0%	4	4.6µM*	2	-1%	3
CCN(CC)c1nc(-c2ccccc2)ncc1S(=O)(=O)c1ccc(C)cc1	-13%	?	?	0	16µM*	-10
O=C(CCc1ccc(S(=O)(=O)N2CCOCC2)cc1)Nc1nc(COc2ccccc2)cs1	-1%	17	15µM*	?	?	8
Nc1nc2n(n1)C(c1ccccc1Cl)CC(c1ccc(F)cc1)N2 (stereo not given)	-24%	-20	16µM*	-4	?	-21
COc1ccc(Cc2nnc(C(=O)NCCCN3CCN(c4ccccc4F)CC3)o2)cc1OC	-2%	.	?	.	?	5
COC(=O)COc1ccc(-c2nnc(Nc3ccc(O)cc3)c3ccccc23)cc1	2%	.	?	.	?	-13
COc1ccc(S(=O)(=O)n2ccnc2)c2cccnc12	13µM*	-10	-8%	0	1%	-4
Cn1c(N)c(C(=O)/C=C/c2ccccc2)c(=O)[nH]c1=O	.	-6	13%	-16	-4%	1
CCn1c2ccccc2c2cc(CN3CCOc4ccc(C(O)c5cccnc5)cc4C3)ccc21 (stereo not given)	.	.	?	.	26µM*	.
Cc1cccc(COCC(CC(C)C)N2CCN(C(=O)c3ccc(C(F)(F)F)cc3)CCC2=O)c1 (stereo not given)	2%	-12	23µM*	-54*	?	-7
CCn1c(C)c(C(C)=O)cc(C#N)c1=O	1%	4	0%	-16	-6%	2
COc1ccccc1N1CCN(C(=O)c2cc3c(=O)n(C)c4ccccc4c3n2C)CC1	-4%	-19	23µM*	5	23µM*	-3
CCC(Sc1nnc(C)n2c1cc1occc12)C(=O)Nc1ccccc1OC (stereo not given)	-2%	.	?	.	21µM*	-6
S=C(NCc1cccs1)Nc1cc(Cl)cc(Cl)c1	.	3	?	-83*	?	1
CCCN(Cc1nnc(-c2ccccc2Cl)o1)C(=O)c1cc(S(=O)(=O)N2CCOCC2)ccc1F	-1%	19	?	-26	?	-3
SMILES	ClpP mod	D3 antag	TDP1 cell CPT	IL1B secr inh	TDP1 cell noCPT	DRD3 agonist
COCCn1cc(C(=S)N2CCOCC2)c2ccccc21	1%	-26	-28%	24	5%	-1
CSc1nnc(C)c(/C=C/NOCc2ccc(Cl)cc2)n1	.	5	-11%	-17	-24%	0
CN(C)CCCN(C(=O)COc1ccc(Cl)cc1)c1nc2cc3c(cc2s1)OCO3	-2%	-17	8.2µM*	-100*	13µM*	-17
CC(=O)N1CCc2cc(S(=O)(=O)NCCN3CCC(C)CC3)ccc21	2%	-58*	-14%	3	-19%	2
Cc1ccccc1C(=O)NCCN1CCC(n2c(=O)[nH]c3ccccc32)CC1	1%	-109*	?	-7	-23%	-11
CCOC(=O)C1=CC[C@@H](c2cc3cc(OC)ccc3n2C)N(S(=O)(=O)c2ccc(C)cc2)[C@H]1C(=O)OCC	0%	?	?	26	?	-1
Cc1ccc(C(=O)N/C(=C\c2ccccc2)C(=O)OCc2ccccc2)cc1	0%	1	29µM*	-51*	?	-4
COc1ccc(C(=O)Oc2ccc(/C=N/NC(=O)c3ccccc3OC)cc2[N+](=O)[O-])cc1	28µM*	?	-17%	20	-23%	-18
Cc1oc2ncn(CC(C)C)c(=O)c2c1C(=O)NC(C)c1ccccc1 (stereo not given)	?	.	21µM*	.	21µM*	-6
CCOc1ccc2oc(C(=O)OCC(=O)N(CC(C)C)c3c(N)n(Cc4ccccc4)c(=O)[nH]c3=O)c(C)c2c1	43%	34	?	?	?	2
COc1ccccc1N=C1SC(C(=O)Nc2ccccc2OC)CC(=O)N1C (stereo not given)	-2%	.	2%	.	-13%	7
CCc1ccc(-n2c(=O)c3ccc(C(=O)NCCc4ccccc4)cc3n(CC(N)=O)c2=O)cc1	1%	-16	?	13	21µM*	-10
Cc1ccc(OCCC(=O)OCC(=O)N2CCN(S(=O)(=O)c3ccc(Cl)cc3)CC2)cc1	.	4	?	-59*	?	15
Cc1ccc(Cn2ccc(NC(=O)c3cc(CC(C)C)on3)n2)cc1	0%	-7	?	11	21µM*	0
COc1ccc(CCNS(=O)(=O)c2c(C)nc3sc(C)cn3c2=O)cc1OC	0%	.	-12%	.	-4%	-1
CCCCOC(=O)c1ccc(Nc2ncnc3nc[nH]c23)cc1	5%	-22	2%	13	-13%	-1
Cc1ccc(NC(=O)NCc2cccn2Cc2ccccc2)c(C)c1	0%	.	-12%	.	-1%	-7
